From PubChem BioAssay AID1852 (Sanford-Burnham Center for Chemical Genomics, 2009)
Out of some 2,500 compounds screened, about 1,100 (44%) were called active.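 The calls were made as follows: active = inhibition above 50% at 4 µM in the single-point screen; inactive = inhibition of 50% or less.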 The set was probably picked from earlier hits. The list shows a part of the results.

Assay: blockers of TNF-a NF-kB luciferase induction – cell-based, HEK293T NF-kB-Luc, luminescence, selectivity assay for NOD1/NOD2 signaling inhibitor project, primary screen (AID 1852)
Conditions: TNF-a induced, 14 h, at 4 µM, stronger effect = higher value

inhibition, inactive:
CCN(CC)c1ccc(/C=C/c2ccc3ccc(OC)cc3[n+]2CC)cc1 38.2%
COc1ccc(-c2cn[nH]c2-c2ccc(OCc3ccc(F)cc3)cc2O)cc1OC 4.6%
Cc1ccc(C(=O)N2CCN(c3ccc(F)cc3)CC2)cc1S(=O)(=O)N1CCCCC1 43.8%
O=[N+]([O-])c1ccc(O)c(/C=N/Nc2ncnc3c2cnn3-c2ccccc2)c1 46.3%
Cc1ccc(S(=O)(=O)NC(CC(C)C)C(=O)N2CC(C)OC(C)C2)cc1 (stereo unspecified) 9.2%
O=C(Nc1ccc(Br)cc1)c1ccc(F)c(S(=O)(=O)N2CCN(c3ccccn3)CC2)c1 36.8%
S=C(N/N=C/c1ccc2ncccc2c1)Nc1cccnc1 29.3%
Clc1c(Cl)c(Cl)c2n[nH]nc2c1Cl 26.8%
COc1ccc(CNS(=O)(=O)c2ccc3c(c2)CC(C)N3C(=O)C2CC2)cc1 (stereo unspecified) 30%
CC(C)Cn1c(N2CCN(C(=O)/C=C/c3ccccc3)CC2)nc2ccccc21 0.5%
O=C(/C=C/c1cccs1)Nc1sc2c(c1C(=O)O)CCCC2 17.8%
CCOc1ccccc1C(=O)N1CCN(C(c2ccccc2)c2ccccc2)CC1 22.1%
Cn1c(=O)c([N+](=O)[O-])c(N2CCN(Cc3ccc4c(c3)OCO4)CC2)c2ccccc21 18.3%
CCOc1ccc(NC(=O)C2CCCN(S(=O)(=O)c3c(C)noc3C)C2)cc1 (stereo unspecified) 49.2%
COc1ccc(NS(=O)(=O)c2ccc(-c3coc(C)n3)cc2)cc1OC 47.8%
Cc1ccc(OCc2cc(C(=O)NC3CCCCC3)no2)cn1 46%
COc1ccc(S(=O)(=O)N2CCCC(C(=O)NCc3ccncc3)C2)cc1Cl (stereo unspecified) 8.9%
COc1cccc(CNc2ncnc3cc(Cl)ccc23)c1 49.2%
COc1cc(CNc2ccc3[nH]c(=O)[nH]c3c2)ccc1OCc1ccccc1C 37.1%
Clc1ccccc1/C=C/c1nc(-c2ccccn2)no1 -22.3%
CCOC(=O)c1c(-c2ccccc2)oc2cc(Br)c(O)c(C=O)c12 50%
S=C(Nc1ccc(Oc2ccccc2)cc1)N1CCN(c2ccccn2)CC1 21%
CC(=O)c1ccc(Nc2nc3ccccc3nc2NS(=O)(=O)c2cccs2)cc1 12.2%
COc1ccc(NC(=O)/C(C#N)=C/c2cc(C)n(-c3ccc(N4CCOCC4)c([N+](=O)[O-])c3)c2C)cc1 15%
COc1ccccc1NS(=O)(=O)c1cccc(NC(=O)c2ccc3ccccc3n2)c1 15.4%
CC(=O)Nc1nc(C)c(-c2csc(Nc3cccc([N+](=O)[O-])c3)n2)s1 24.8%
COc1ccc2[nH]c(C(=O)N/N=C/c3ccc(O)cc3O)cc2c1 48.1%
CCOC(=O)c1sc(NC(=O)CSc2n[nH]c(-c3ccccc3)n2)c(C#N)c1C 38.1%
CC(=O)c1c(C)[nH]c(C(=O)Nc2nc(-c3ccc(-c4ccccc4)cc3)cs2)c1C -7.7%
Cc1ccc(-n2ncc3c2CCCC3NC(=O)c2cnccn2)cc1C (stereo unspecified) 37.7%
Cc1c(Nc2c3ccccc3nc3ccccc23)c(=O)n(-c2ccccc2)n1C 27.4%
O=C(CN1C(=O)c2ccccc2S1(=O)=O)c1ccc(F)cc1 29.1%
Cn1c(/C=C/c2ccc(Cl)cc2)c([N+](=O)[O-])c(=O)n(C)c1=O 18.7%
COc1ccc(C(=O)N2CCCC(N3CCN(c4ccccc4OC)CC3)C2)c(OC)n1 (stereo unspecified) 25%
O=C(NC1CCCCC1)N1CCN(c2nc(-c3ccccc3)cs2)CC1 48.4%
CCc1nn2cc(C(=O)c3cc(Cl)ccc3O)cnc2c1-c1ccc(F)cc1 -6%
Cc1cc(Nc2nc3ccccc3nc2Cl)n(-c2ccc([N+](=O)[O-])cc2)n1 28.5%
O=C1C(=O)N(c2nccs2)C(c2ccccc2)/C1=C(\O)c1ccc2c(c1)OCCO2 (stereo unspecified) 31.4%
O=[N+]([O-])c1ccc(O)c(Nc2ncnc3ccc(Br)cc23)c1 14.6%
O=C(CCl)N=c1sccn1Cc1cccc2ccccc12 44.1%
Cc1nc(C)c(C(=O)NNS(=O)(=O)c2ccc3ccccc3c2)s1 21.5%
O=C1NC(=O)/C(=C/c2ccccc2Oc2ccc(Cl)cc2)S1 -26.6%
COc1cccc(-c2nc(CS(=O)(=O)CC(=O)NCCc3ccccc3)c(C)o2)c1 11.1%
CCn1c(SCC(=O)Nc2nc(-c3ccccc3)cs2)nnc1-c1ccccc1 34.3%
O=C(COC(=O)/C=C/C(=O)OCC(=O)Nc1ccccc1F)Nc1ccccc1F 33.2%
COCCN1CCN(C(=O)c2ccc3nc(Cc4ccc(OC)c(OC)c4)oc3c2)CC1 8.5%
N#Cc1cccc(NC(=O)Cn2cnc(S(=O)(=O)N3CCc4ccccc43)c2)c1 8.2%
Nc1ncncc1-c1ccc2ccccc2c1 16.7%
O=C1C=C(Nc2ccccc2O)c2ccccc2C1=O 38.6%
O=C(N/N=C/c1c(O)ccc2ccccc12)c1ccc(Br)o1 34.2%
CN(c1ccccc1)S(=O)(=O)c1cc(C(=O)Nc2nc3ccccc3[nH]2)ccc1Cl 31.3%

inhibition, active:
CCN1/C(=C\c2ccc3ccccc3[n+]2CC)Sc2cc(C)ccc21 55.6%
CN(C)/C=C/c1c([N+](=O)[O-])c2ccc(O)cc2n1-c1ccccc1 83.5%
Cc1ccc(C(=O)OCn2ncc(Cl)c(Cl)c2=O)cc1 88.1%
O=C(OCn1ncc(Br)c(Br)c1=O)c1ccccc1Cl 79.3%
O=C(c1ccc2c(c1)CCN2S(=O)(=O)c1ccccc1)N1CCN(c2ccc(F)cc2)CC1 65.3%
N#C/C(=C(/O)COC(=O)CSc1ccc2ccccc2c1)c1nc2ccccc2[nH]1 90.4%
O=C(CCCN1C(=O)/C(=C/c2ccccc2Cl)SC1=S)NNC(=O)c1ccncc1 87%
COc1ccc(CC(=O)Nc2ccncc2Cl)cc1 54%
NC(=O)c1sc2nc3c(c(-c4ccco4)c2c1N)CCCC3 83.5%
O=C(N/N=C/c1ccccn1)c1sc2ccccc2c1Cl 85.8%
Cc1cccc(CS(=O)(=O)c2ncc(Cl)c(C(=O)Nc3nnc(C(C)C)s3)n2)c1 84.2%
CN(C)c1ccnc2sc3c(=O)n(Cc4ccccc4)cnc3c12 69.1%
COc1ccccc1-c1cc(C(F)(F)F)nc(S(C)(=O)=O)n1 68.8%
CCCCc1cc(=O)oc2cc(OCC(=O)Nc3cccnc3)c(Cl)cc12 85.3%
COc1ccc(C(=O)N/N=C(\C)c2ccccn2)cc1OC 106%
COc1ccc(NS(=O)(=O)c2ccc(N/N=C(\C)c3ccncc3)c([N+](=O)[O-])c2)cc1 51.9%
Cc1nn(-c2ccccc2)c(Cl)c1CN(C(=O)CCl)c1ccc(Cl)cc1 105%
COc1ccc(C(=O)Nc2ccc(-c3ccc(C)o3)cc2)cc1S(=O)(=O)N1CCOCC1 66.1%
O=C(Nc1ccccn1)C1CCN(c2ncnc3c2nc2n3CCCCC2)CC1 66.3%
NC(=S)n1[nH]c(-c2ccc([N+](=O)[O-])cc2)c(N=Nc2ccc(Cl)cc2)c1=O 88.7%
COc1cc(OC)cc(-c2cc3nc(C)c(CCC(=O)O)c(C)n3n2)c1 85.7%
O=C(Nc1cccc(S(=O)(=O)N2CCCCC2)c1)c1ccccc1NS(=O)(=O)c1ccc(F)cc1 87%
COc1ccc(-c2cc(C(F)(F)F)nc(S(=O)(=O)CCCC(=O)Nc3cccc(O)c3)n2)cc1OC 81.5%
CC1CC(C)CN(C(=O)/C=C/c2ccc([N+](=O)[O-])s2)C1 (stereo unspecified) 60.4%
O=C(Nc1ccc(Cl)c(Cl)c1)Nc1ccccc1NS(=O)(=O)c1cccs1 94.3%
O=C(NCCc1ccccc1)c1ccc2c(c1)OCCCO2 100%
O=C(Nc1ccc(N2CCN(C(=O)c3ccc(Cl)cc3)CC2)cc1)c1ccc2c(c1)OCCO2 86.8%
Cc1ccc(-n2c(-c3ccc(Br)cc3)c[n+]3c2CCc2ccc4cccnc4c2-3)cc1 85%
CCCc1nnc(NC(=O)c2nc(S(=O)(=O)Cc3ccc(C)cc3)ncc2Cl)s1 94.4%
COc1cccc(N2CCN(c3ncnc4c3cnn4-c3ccc(C)cc3C)CC2)c1 102%
c1ccc(CNc2ncnc3ccccc23)cc1 65.6%
O=c1c2ccccc2nc(/C=C/c2cc(Br)ccc2O)n1CCCO 59%
O=c1cc(CSc2nnc(-c3cccs3)n2Cc2ccccc2)nc2sc3ccccc3n12 88.7%
CC(=O)c1ccc(-n2c(C)c(C(C)=O)c3cc(O)ccc32)cc1 50.8%
C=C1C(=O)[C@@]23[C@H](O)C[C@@H]4C(C)(C)CC[C@H](O)[C@@]4(C)[C@@H]2CC[C@@H]1[C@H]3O 68.9%
O=C(C1CCC(CNS(=O)(=O)c2cccs2)CC1)N1CCN(c2ccc(Cl)cc2)CC1 (stereo unspecified) 67.1%
Cc1[nH]c(=O)c(C(=O)/C=C/c2ccccc2F)c2c1CCCC2 97.7%
Cc1ccc(S(=O)(=O)Nc2ccc(O)c3ccccc23)c(C)c1 92.3%
COc1cccc(N=Nc2c(N)[nH]n3c(=O)cc(-c4ccccc4)nc23)c1 75.4%
CC1(c2ccccc2)CC(C)(C)N2C(=O)/C(=C3\SC(=S)NC3=O)c3cccc1c32 (stereo unspecified) 84.3%
